Screens from PubChem.
HT1080 IDH1KD tx: HT-1080 IDH1 knockdown cell toxicity (counter line). HT-1080 IDH1 knockdown viability, ATP luminescence, 48 h. Potency, µM (series often up to 46.1 µM), for the others: top-dose activity, negative = toxicity, usual class: cytotoxic. 360,000 compounds, 2% hits;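 also: potency is read from the fitted curve at half-maximal effect; 0% = DMSO wells and -100% = cell-free medium wells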
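% activity derives from luminescence (CellTiter-Glo), normalised to DMSO and no-cell wells. HT-1080-IDH1KD cells, 750/well, had 48 h compound exposure at 37 °C.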
TDP1 cell noCPT: qHTS for Inhibitors of human tyrosyl-DNA phosphodiesterase 1 (TDP1): qHTS in cells in absence of CPT. DT40 Tdp1-/- hTDP1 cells, no CPT, ATP luminescence, 48 h. Potency, µM (doses to about 46.2 µM), for the others: at the top dose activity change, negative = growth inhibition, usual class: inhibitors. 420,000 compounds, 15% hits; also: potency is read from the fitted curve at half-maximal effect; nearly all actives have a fitted effect of over 55% in size
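No-CPT arm: Tdp1-/-;hTDP1 DT40 cells (400/well) plus compounds, incubated ≥48 hr at 37 °C. Readout CellTiter-Glo luminescence.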
IL1B secr inh: inflammasome signaling inhibition, IL-1 beta readout | activity change, % at 57.5 µM | THP-1 LPS/ATP IL-1B secretion, AlphaLISA, 16 h; stronger effect = lower value | 360,000 compounds, 4.7% hits; in the data active = activity change below about -50%; inconclusive = mostly about -30% to -49%
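Secreted IL-1B measured by AlphaLISA bead assay after 16 h compound exposure of THP-1 cells; compounds (final up to 57.5 uM) added 1 h before LPS (250 ng/mL) and ATP (1.25 mM) stimulation; lower signal means less secretion.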
TDP1 cell CPT: DT40-hTDP1 cell growth loss with CPT. AID 686979. 420,000 compounds, 12% hits. chicken DT40 Tdp1-/-;hTDP1 cells + 20 nM CPT, ATP luminescence, 48 h. Potency, µM (titrated, usually from 46.2 µM), for inactives: top-dose activity change, negative = growth inhibition, hits mostly inhibitors; also: potency is read from the fitted curve at half-maximal effect; nearly all actives have a fitted effect of over 55% in size
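Chicken DT40 Tdp1-/- cells stably complemented with human TDP1 were seeded at 400 cells/well in medium containing 20 nM camptothecin, exposed to pin-transferred compounds, and grown at 37 °C for at least 48 hr. Viability was read as ATP luminescence.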
12-LOX inh: blocks human arachidonate 12S-lipoxygenase; purified 12hLO, xylenol orange hydroperoxide absorbance; Potency, µM (highest dose often 108 µM), for the others: top-dose activity change, negative = inhibition, hits mostly inhibitors; 580,000 compounds, 1.1% hits; AID 1671190; also: potency is read from the fitted curve at half-maximal effect
Target sequence (P18054 whole entry, looked up): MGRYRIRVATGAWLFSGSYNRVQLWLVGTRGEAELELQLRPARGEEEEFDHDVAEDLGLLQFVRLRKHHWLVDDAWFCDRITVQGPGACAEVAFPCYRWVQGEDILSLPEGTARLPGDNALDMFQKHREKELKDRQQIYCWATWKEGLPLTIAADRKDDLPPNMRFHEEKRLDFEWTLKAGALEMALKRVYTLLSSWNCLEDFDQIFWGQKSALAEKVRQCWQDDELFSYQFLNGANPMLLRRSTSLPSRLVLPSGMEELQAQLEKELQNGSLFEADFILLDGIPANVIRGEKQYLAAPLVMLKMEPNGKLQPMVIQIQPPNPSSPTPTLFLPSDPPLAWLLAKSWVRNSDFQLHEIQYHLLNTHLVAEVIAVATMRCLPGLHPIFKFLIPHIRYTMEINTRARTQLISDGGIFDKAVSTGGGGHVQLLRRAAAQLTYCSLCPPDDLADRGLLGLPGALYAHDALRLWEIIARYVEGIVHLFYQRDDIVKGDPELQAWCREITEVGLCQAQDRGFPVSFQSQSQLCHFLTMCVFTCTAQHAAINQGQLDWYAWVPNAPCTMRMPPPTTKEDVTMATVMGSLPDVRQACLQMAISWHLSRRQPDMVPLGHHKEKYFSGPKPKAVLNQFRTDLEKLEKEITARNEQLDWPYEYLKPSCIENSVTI
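Hydroperoxide product was detected by ferrous iron/xylenol orange as the 573 to 405 nm absorbance ratio. Arachidonic acid at 40 uM (final) was turned over for 30 min at room temperature by 150 nM human 12hLO, pH 7.0 Hepes buffer, after 15 min compound preincubation.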
HT1080NT lethal: kills 2HG-producing HT-1080-NT fibrosarcoma cells; HT-1080-NT fibrosarcoma viability, CellTiter-Glo ATP luminescence, 48 h; 360,000 compounds, 1.6% hits; Potency, µM (highest dose often 46.1 µM), inactives show at the highest dose activity, negative = less viability, most hits filed as cytotoxic;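 also: NT is the 2HG producing partner of a matched IDH1 knockdown line; potency is read from the fitted curve at half-maximal effect; 0% = DMSO-treated cells and -100% = media-only wells without cells; nearly all actives have a fitted effect of over 55% in size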
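Compounds were tested in concentration-response format on HT-1080-NT cells for 48 hours at 37 degrees C. Cell viability came from CellTiter-Glo luminescence; curves were classified by r2, response magnitude and activity.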
An asterisk follows results filed as active; ? = inconclusive; / = not tested or not shown; ! = repeats disagree; [ ] = dose if it differs, or a comment. The sample as a whole holds a higher share of hits than the screen did. Unless noted, calls follow the shape of the dose curve; as a rule, active = well fitted curve in the direction sought with a large enough effect; inconclusive = small, poorly fitted or top-dose-only effect, or another doubt; inactive = no such curve, though single readings can be large; an effect the other way counts as inactive or inconclusive. Unless noted, % is scaled to controls: 0 for no effect and ±100 for the full control effect.

SMILES	HT1080 IDH1KD tx	TDP1 cell noCPT	IL1B secr inh	TDP1 cell CPT	12-LOX inh	HT1080NT lethal
Cc1cc(N/N=C/c2ccccc2Br)nc2ccccc12	20%	?	9	?	-18%	6%
CC(=O)Nc1ccc(C(=O)Nc2ccc(S(=O)(=O)N3CCOCC3)cc2)cc1	3%	9%	3	-3%	-2%	-1%
COCCn1c(=O)[nH]c2cc(C(=O)N3CCN(c4cccc(Cl)c4)CC3)ccc2c1=O	-4%	9.2µM*	-26	23µM*	28%	11%
COc1ccc(C(c2c(O)ccc3ccccc23)N2CCOCC2)c(OC)c1 (stereo not drawn)	?	29µM*	0	?	?	-8%
Cc1c(NC(=O)C(C)OC(=O)c2ccc([N+](=O)[O-])s2)c(=O)n(-c2ccccc2)n1C (stereo not drawn)	-3%	16µM*	34	23µM*	-9%	-12%
CC(C)CCNC(=O)c1cnc2n1CCN(Cc1ccc3[nH]ccc3c1)CC2	/	/	/	/	14%[176 µM]	/
N#CC1=C(N)C(C#N)(C#N)C2(C(=O)Nc3ccccc32)C2CCCC=C12 (stereo not drawn)	-19%[9.24 µM]	-26%	-53*	-20%	?	?
O=C(Nc1cccc2[nH]ccc12)C(=O)NC1CCCCCC1	/	/	/	/	5%	/
CCOC(=O)Cn1nnnc1C(CC)N(Cc1cccs1)Cc1cc2cc(C)ccc2[nH]c1=O (stereo not drawn)	-7%	?	-8	?	0%	-2%
CCN(CC)C(=O)c1scc2c1OCCO2	-3%	-20%	-56*	-3%	31%	-2%
CC(=O)c1ccc(NC(=O)CSc2ncnc3ccccc23)cc1	/	/	/	/	-4%	/
Cc1cc(C(=O)NCc2ccc(N(C)C)nc2)on1	/	/	/	/	8%	/
CN(C)/C=C/C(=O)c1ccc(-c2ccc(Cl)cc2Cl)o1	8%	-13%	?	2%	1.6µM*	0%
Cc1occc1-c1nnc(SCC(=O)Nc2ccccc2-c2ccccc2)n1C	7%	16µM*	-11	?	0%	3%
Cc1ccc(S(=O)(=O)N2CCC(C(=O)Nc3nc4c(s3)CC(c3ccccc3)CC4)CC2)cc1 (stereo not drawn)	/	/	/	/	3%	/
COc1ccc(-c2cc(C(=O)NCC3CCCO3)c3cc(C)ccc3n2)cc1 (stereo not drawn)	-3%	16µM*	-7	-5%	-1%	-7%
CNC(=O)c1cn2c(n1)CN([S+](=O)([O-])c1c(C)noc1C)CC2	/	/	/	/	1%[6.33 µM]	/
COc1cccc2sc(N(CCCN(C)C)C(=O)c3sc4ccccc4c3Cl)nc12	-24%	18µM*	-67*	?	?	-5%
CCN1C(=O)[C@H]2[C@H]3CN=C(SCC4CC4)N3[C@@](Cc3ccccc3)(C(=O)OC)[C@H]2C1=O	-7%	?	-19	-27%	?	-6%
COc1ccccc1NC(=O)Cn1ncc2c1-c1ccccc1OC2	2%	?	-22	15µM*	-6%	-3%
OC(c1ccc2ccccc2c1)c1ncc(-c2cccc3ccccc23)[nH]1 (stereo not drawn)	26µM*	?	?	?	-5%	18µM*
C[C@@H]1C(c2ccc(F)cc2)=NN(c2ccccc2)[C@H]1C(=O)N1CCOC1=O	-27%	-8%	-15	13%	-22%	-18%
Cc1cc2c(NC3CCCCC3)ncnc2s1	-5%	13µM*	-12	?	-21%	-23%
C/C(=N\NC(=O)c1ccoc1C)c1ccc(Cl)s1	6%	4%	?	5%	12%	1%
Cc1ccc(C(=O)NC(=S)Nc2ccc(NC(=O)c3cccs3)cc2)cc1[N+](=O)[O-]	21µM*	3.7µM*	12	8.2µM*	1%	?
SMILES	HT1080 IDH1KD tx	TDP1 cell noCPT	IL1B secr inh	TDP1 cell CPT	12-LOX inh	HT1080NT lethal
Cc1cc(C)c2c(-n3cccc3)c(C(=O)NCC(C)c3ccccc3)sc2n1 (stereo not drawn)	/	21µM*	/	21µM*	0%	/
C/C(Cn1cnc([N+](=O)[O-])n1)=N\NC(=O)c1ccccc1O	2%	2%	-14	5%	8%	-11%
CC1CCCCN1CCCNC(=O)c1sc2ncccc2c1-n1cccc1 (stereo not drawn)	/	-23%	/	-24%	4%	/
CS(=O)(=O)Nc1ccc(C2=NN(C(=O)c3ccccc3)C(c3cccs3)C2)cc1 (stereo not drawn)	-10%	?	?	?	9%	-10%
O=C(CSc1nc2c(cnn2-c2cccc(Cl)c2)c(=O)[nH]1)NCC1CCCO1 (stereo not drawn)	3%	21%	14	7%	-4%	0%
CC1=C(c2ccc(C)c(C)c2)S(=O)(=O)N=C1N1CCN(c2cccc(C)c2)C(C)C1 (stereo not drawn)	/	10µM*	/	18µM*	-7%	/
O=C1Nc2cc3c(cc2C1=O)sc1ccccc13	-6%	29µM*	/	21µM*	33%	-1%
CCN1C(=S)SC(=O)C1=C1C=C(C)OC(C)=C1	2%	?	-19	-9%	0%	3%
Cc1ccc(C(=O)CSC2=C(C#N)C(c3ccco3)C3=C(CC(C)(C)CC3=O)N2)cc1 (stereo not drawn)	?	10µM*	-85*	13µM*	19%	-30%
O=C(O)CN1C(=O)/C(=C\c2cccc(OCc3ccc(F)cc3)c2)SC1=S	-19%	21%	13	0%	50µM*	-1%
